Reference: PubChem BioAssay (Tox21)
Inconclusive results are not listed. Values without a mark were called inactive. Activity calls are given as the source filed them. The call rests on the fitted dose curve; in most records, active means well fitted inhibition curve with a large enough effect in the repeat runs; inconclusive means weak or mixed curves; inactive means no such curve, though single readings can be large or run the other way.

Biological target: Cytochrome P450 2C19 (Homo sapiens) (UniProt P33261)
Sequence (P33261 whole entry, looked up): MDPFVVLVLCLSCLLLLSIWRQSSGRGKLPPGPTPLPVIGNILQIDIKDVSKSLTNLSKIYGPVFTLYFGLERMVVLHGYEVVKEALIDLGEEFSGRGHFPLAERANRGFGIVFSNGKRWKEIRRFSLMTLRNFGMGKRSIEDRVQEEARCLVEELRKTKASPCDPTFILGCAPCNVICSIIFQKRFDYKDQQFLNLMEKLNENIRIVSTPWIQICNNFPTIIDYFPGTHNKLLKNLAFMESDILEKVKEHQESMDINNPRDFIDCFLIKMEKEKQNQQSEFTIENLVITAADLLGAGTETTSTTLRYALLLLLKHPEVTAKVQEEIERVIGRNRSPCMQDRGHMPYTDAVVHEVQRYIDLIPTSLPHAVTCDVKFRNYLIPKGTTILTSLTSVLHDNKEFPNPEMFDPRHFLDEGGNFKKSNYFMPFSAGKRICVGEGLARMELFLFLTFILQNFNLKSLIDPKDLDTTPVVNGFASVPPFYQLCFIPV
Test: Cytochrome P450 Family 2 Subfamily C Member 19 (CYP2C19) small molecule antagonists: luciferase reporter qHTS assay (AID 1671197); further: nearly all actives have a fitted effect of over 65% in size
Settings: P450-Glo CYP2C19 enzyme, luciferin luminescence, 1 h; series mostly up to 52.9 µM; activity change, negative = inhibition: at the top concentration
From the text: National Center for Advancing Translational Sciences [NCATS]
U.S. Environmental Protection Agency [EPA]
National Institutes of Environmental Health Sciences [NIEHS]
National Toxicology Program [NTP]
U.S. Food and Drug Administration [FDA]
Cytochrome P450 (CYP) enzymes are membrane-bound hemeproteins that play a key role in metabolism of drugs and xenobiotics. Evaluation of the effect of chemicals on CYP isozymes is useful to minimize the adverse drug reactions and toxicities in drug development process. Tox21 chemicals were tested for their effect on CYP enzyme activities by using P450-Glo (TM) screening systems (Promega Corporation, Madison, WI). These systems provide a luminescent method containing proluciferin substrates and are converted to luciferin products by CYP isozymes. The luciferin products formed are detected with a luciferin detection reagent, and the amount of light produced is proportional to CYP activity. P450-Glo (TM) CYP2C19 screening system (Catalog. No. V9880) was used to detect the compounds that interfere in CYP2C19 activity. The positive control compound used for CYP2C19 assay is ketoconazole (Sigma-Aldrich, St. Louis, MO).
Tox21 Assay Protocol Summary:
Two ul of enzyme-substrate mix was dispensed into medium binding white/solid 1536-well plates (Greiner Bio-One North America Inc., Monroe, NC) using a BioRaptr Flying Reagent Dispenser (FRD, Beckman Coulter, Brea, CA). Compounds dissolved in DMSO and positive control (ketoconazole) were transferred to the assay plates at 23 nl using a Pintool station (Wako, San Diego, CA). The assay plates were incubated at room temperature for 10 min. Then 2 ul of NADPH regeneration solution was added to each well of the assay plates using an FRD and incubated at 37C for 1 h. The reaction was stopped by adding 4 ul of detection reagent using an FRD and after 20 min incubation at room temperature the luminescence signal was measured using a ViewLux plate reader (Perkin Elmer, Shelton, CT). Data were expressed as relative luminescence units.
On the % scale 0 is the no-effect control and ±100 the full control effect; potency means the concentration at half of the fitted maximal effect.

SMILES	activity change, negative = inhibition	Potency
CCCCCCCCCCCC(=O)OC[C@@H](O)[C@H]1OC[C@H](OCCO)[C@H]1OCCO	16.1% [at 115 µM]	–
COc1cc(Cl)c(OC)cc1N	–	22.4 µM (active)
NCC(=O)CCC(=O)O	-7.25%	–
CCCCCCCCO[C@@H]1O[C@H](CO)[C@@H](O)[C@H](O)[C@H]1O	-19.4% [at 115 µM]	–
NC(N)=NCCC[C@H](N)C(=O)O	24.2% [at 10.5 µM]	–
CC(C)OC(=O)C(C)N(C(=O)c1ccccc1)c1ccc(F)c(Cl)c1 (stereo not given)	–	3.56 µM (active)
C/C=C/C(=O)CC	0.26% [at 23.6 µM]	–
O=[N+]([O-])c1ccc(NCCO)c(OCCO)c1	-8.07% [at 115 µM]	–
Cc1nn(C)c(Oc2ccccc2)c1/C=N/OCc1ccc(C(=O)OC(C)(C)C)cc1	–	2 µM (active)
Brc1c2ccccc2cc2ccccc12	–	35.9 µM (active)
CCOC(=O)c1cccnc1	14.8%	–
CC(CC=O)c1ccccc1 (stereo not given)	–	15.9 µM (active)
CCCC(=O)Nc1ccc(O)c(C(C)=O)c1	5.21%	–
Nc1ccccc1S(=O)(=O)c1ccccc1	84.3% [at 115 µM]	–
CCCCCCCC#N	15.9% [at 115 µM]	–
CC(=O)OC[C@H]1O[C@@H](n2ncc(=O)[nH]c2=O)[C@H](OC(C)=O)[C@@H]1OC(C)=O	20.5%	–
C#Cc1cccc(Nc2ncnc3cc(OCCOC)c(OCCOC)cc23)c1	15.7%	–
OC(CN1CCC(Cc2ccc(F)cc2)CC1)c1ccc(Cl)cc1 (stereo not given)	32.1%	–
N=c1ccn2c(n1)O[C@H]1[C@H](O)[C@@H](CO)O[C@H]12	-3.68% [at 115 µM]	–
CC[N+]1(CC)CCC(=C(c2ccccc2)c2ccccc2)C1C (stereo not given)	5.94%	–

SMILES	activity change, negative = inhibition	Potency
CC(C)(CO)[N+](=O)[O-]	-13.4% [at 115 µM]	–
CCOC(=O)C(=O)CCc1ccccc1	–	8.71 µM (active)
O=C1CCC(=O)O1	22.8% [at 115 µM]	–
O=C(OCCc1ccccc1)c1ccccc1	–	12.6 µM (active)
COC(=O)C1=C(C)NC(COC(N)=O)=C(C(=O)OC(C)C)C1c1cccc(Cl)c1Cl (stereo not given)	–	15.5 µM (active)
COc1ccnc(CS(=O)c2nc3ccc(OC(F)F)cc3[nH]2)c1OC (stereo not given)	–	13.8 µM (active)
c1ccc(CNCCNCc2ccccc2)cc1	–	7.76 µM (active)
CC(CSC(=O)c1ccccc1)C(=O)N1C[C@@H](Sc2ccccc2)C[C@H]1C(=O)O (stereo not given in full)	50.3% [at 23.6 µM]	–
CN(C)c1ccc(C(c2ccccc2)c2ccc(N(C)C)cc2)cc1	–	1.59 µM (active)
CN1Cc2cc(C(=O)N3CCC(C4CCNCC4)CC3)ccc2NC(CC(=O)O)C1=O (stereo not given)	31.7%	–
c1cc(CCCc2ccncc2)ccn1	–	1.59 µM (active)
CCCCCCCCCCCCCCCCOS(=O)(=O)O	-10.2%	–
COC(C)OC	-4.42% [at 115 µM]	–
CCC(C)c1cc(C(C)(C)C)c(O)c(C(C)(C)C)c1 (stereo not given)	-0.343% [at 115 µM]	–
OCCN1CCN(CCCN2c3ccccc3C=Cc3ccccc32)CC1	4.35%	–
CN1CCC(=C2c3ccccc3Sc3ccccc32)CC1	–	38.9 µM (active)
C#CCN(C)CCCOc1ccc(Cl)cc1Cl	–	3.89 µM (active)
c1ccc(-c2ccccn2)nc1	-11.7% [at 115 µM]	–
O=C(O)C(S)C(S)C(=O)O (stereo not given)	1.74%	–
O=C(O)CC(=O)C(=O)O	–	56.6 µM (active)
